Measured values from PubChem BioAssay (NCATS).
Inconclusive results are not listed. A call without a number means that no potency is given here. Activity calls are given as the source filed them. Calls come from the whole dose curve; as a rule, active = well fitted inhibition curve with a large enough effect; inconclusive = small, poorly fitted or top-dose-only effect; inactive = flat fitted curve, though single readings scatter.
Potency is the fitted concentration of half-maximal effect.

What follows are compounds tested on CP203 (assay: qHTS profiling for inhibitors of Plasmodium falciparum proliferation (AID 504749; note: nearly all actives have a fitted effect of over 60% in size)). Conditions: P. falciparum in erythrocytes, SYBR Green DNA, 72 h; series mostly up to 28.7 µM.
Description: NIH National Institute of Allergy and Infectious Diseases [NIAID] NIH Chemical Genomics Center [NCGC] MLPCN Grant: None Assay Provider: Xinzhuan Su, NIAID NCGC Assay Overview: Plasmodium falciparum is a virulent malarial parasite that kills 1-2 million people worldwide each year. Transmitted by mosquitoes, the sporozoite form of the parasite enters the blood stream to infect hepatocytes, where they become merozoites that infect red blood cells (erythrocytes). Within erythrocytes, merozoites begin a […] cycle of growth and division, after which the parasite is released to infect new red blood cells. Gametocytes, which form within erythrocytes as well, circulate in the bloodstream and are ingested by the mosquito, thereby completing the life cycle. To profile malarial isolates for differential chemical responses and to identify inhibitors of malarial growth, an assay that measures P. falciparum growth and replication within erythrocytes was employed. This assay uses a DNA binding fluorescent dye (SYBR Green) to detect parasite DNA following cell lysis. Because mature erythrocytes lack DNA, only Plasmodium-derived DNA is detected.
NCGC Assay Protocol Summary: The SYBR Green viability assay was adapted from a method described previously (Plouffe et al., 2008). For screening 3 ul culture medium was dispensed into 1536 well black clear bottom plates (Aurora Biotechnologies) using a Multidrop Combi (Thermo Fisher Scientific Inc.), 23 nL compounds in DMSO were added by a pin tool (Kalypsys), and 5 ul of erythrocytes infected with P. falciparum (0.3% parasitemia, 2.5% hematocrit final concentration) were added. The plates were incubated at 37 C in a humidified incubator in 5% CO2 for 72 h, and 2 ul lysis buffer (20 mM Tris HCl, 10 mM EDTA, 0.16% saponin, 1.6% triton X, 10X SYBR Green I supplied as 10,000X […] by Invitrogen) was added to each well. The plates were mixed for 25 sec with gentle shaking and incubated overnight at room temperature in the dark. The following morning, fluorescence intensity at 485(14) nm excitation and 535(25) nm emission wavelengths was measured on an EnVision (Perkin Elmer) plate reader. Plate reads were normalized relative to the control inhibitor (0.29 uM artemisinin) and vehicle (DMSO) wells present on each plate and then corrected by an algorithm using vehicle-only control plates at the beginning and end of the compound plate stack.
For `CC(C)NC(C)Cc1ccc(I)cc1` (configuration not stated), the Potency was “inactive”.
`CN1C2CCC1CC(OC(=O)c1cc(Cl)cc(Cl)c1)C2` (configuration not stated) was tested, and the Potency was “inactive”.
`O=[N+]([O-])c1ccc([As](=O)(O)O)cc1` was tested, and the Potency was 9.53 µM (active).
For `COC(=O)c1cncn1C(C)c1ccccc1` (configuration not stated), the Potency was “inactive”.
With `C#CC1(O)CCC2C3CCC4=CC(=O)CCC4(C)C3CCC21C` (configuration not stated) the Potency was “inactive”.
`Cc1cc(O)ccc1Cl` was tested, and the Potency was “inactive”.
`CCCN1CCC[C@H](c2cccc(O)c2)C1` was tested, and the Potency was “inactive”.
With `O=C(O)C(Cl)Cl` the Potency was “inactive”.
With `CC(=O)[O][Hg][c]1ccccc1` the Potency was 13.5 µM (active).
In the case of `CCCCc1ccc(C(=O)O)nc1`, the Potency is reported as “inactive”.
`CC(=O)OCC1=C(C(=O)O)N2C(=O)[C@@H](N)[C@@H]2SC1` was tested, and the Potency was “inactive”.
`c1ccc(C2(c3ccccc3)CC2C2=NCCN2)cc1` (configuration not stated) was tested, and the Potency was “inactive”.
In the case of `C1CCC(NC2CCCCC2)CC1`, the Potency is reported as “inactive”.
With `Cc1ccc(Cl)c(O)c1` the Potency was “inactive”.
With `NC1=NC(=O)N2CC12` (configuration not stated) the Potency was “inactive”.
For `C[C@]12CCC(=O)C(O)=C1CC[C@@H]1[C@H]3CCC(=O)[C@@]3(C)CC[C@@H]12`, the Potency was “inactive”.
With `CC[N+]1(CCOC(=O)C(O)(c2ccccc2)c2ccccc2)CCCCC1` the Potency was “inactive”.
For `CCCCCCCCCC(CC)c1ccc(S(=O)(=O)O)cc1` (configuration not stated), the Potency was “inactive”.
With `NC(=O)CN1CC(O)CC1=O` (configuration not stated) the Potency was “inactive”.
`O=C(O)COc1ccccc1` was tested, and the Potency was “inactive”.
With `C=CCN1CC[C@]23CCCCC2[C@H]1Cc1ccc(O)cc13` (some centres not stated) the Potency was “inactive”.
For `COC(=O)[C@@H](N)CCCN=C(N)N[N+](=O)[O-]`, the Potency was “inactive”.
